The results in this text go back to PubChem BioAssay AID1347426 (Functional Genomics Laboratory (NCATS/FGL), 2020).

About 1,400 (4.5%) of roughly 31,000 sequences were called active. The entries come from a sample that favours actives as a whole. Values without a mark were called inactive.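 How the source made its calls: active means median seed-adjusted z-score above 1 or below -1; inactive means the rest.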

A short description of the test: Novel Modifiers of Survival Motor Neuron (SMN) Protein: Gene Identification via Genome-wide siRNA Screen.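 Further: luminescence tracks full-length SMN protein made from the SMN2 reporter.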 Conditions: HEK293T SMN2-luciferase reporter, siRNA knockdown, 72 h; actives lie on both sides. Summed up:
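Steps: spot 1 pmol siRNA, add Lipofectamine RNAiMax in serum-free DMEM, seed HEK293T SMN2–luciferase reporter cells; incubate 72 h at 37 °C; add ONE-Glo; normalize luminescence to control siRNA, log10, MAD. Candidates: |MAD| > 1.0.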
(A reporter such as luciferase makes a cellular process visible.)
On to GACUAAUGAACUACUAAAATT against HMMR, for which the median seed-adjusted z-score is 0.389.
Next, GGAGGUCACUUGUGAAUCATT against GLS2: -0.793; CCGUAAAGCUGCAUUAGAATT against CUGBP1: 0.086; GGAUUUGGAGUAGAUCAAUTT against TIAL1: -0.985.
Under AGCUUCUACCGUGUCCUUATT against UCK2 stands -1.51 (active); under GCCUGGUUAUAUAACCGGATT against EP300, -0.2.
GCAUCUGUGAGGAUAUUGATT against FBN3: the median seed-adjusted z-score was 0.264.
In the case of CAAAGAUCAUGAUAUUCCATT against JUB, the median seed-adjusted z-score is -0.0898.
Under GGUCACCACUUGCAAGCUATT against ANG stands -0.481.
In the case of CAACGACAGAACUAACAGATT against SENP6, the median seed-adjusted z-score was -1.03 (active).
Next, GGCAUACAGUUCCGAGAAATT against AGL: -0.385; GGACAAGUAGCAAAGCGAATT against SLC7A14: 0.132.
With CCAAGUCCCAUACAACAAATT against C1S, the median seed-adjusted z-score is -0.561.
Under GCCGGUAUGUGAAGGAGAATT against CLK3 stands -1.11 (active); under GAACAGUGUUUGUCAGCAUTT against ASAH2, 0.615; under AGAUGAGGAGUGUCGUCAATT against KLK13, 0.452.
Next, GGAGAGACCAGUAAACCGATT against NSFL1C: -0.0899; UGGAAUAAGUGGGCUCUGATT against ADM: 0.65.
Take AGACCAAGAGCGCAUCAAATT against JUNB: the median seed-adjusted z-score was -0.224.
Under CUGCUAAACUUGAACCGAATT against TM9SF2 stands 1.09 (active); under GGAGCAAAACAGAUCUUGATT against PINX1, 0.11; under CGCUGAAACCCGAUUCCUATT against ANPEP, 0.252.
Under GGUUUGGAAUGUUCGAGUUTT against SLC25A1 stands 0.252.
Turning to AGUGAGAUUUGAAGAGAUUTT against ADC, the median seed-adjusted z-score is -0.157.
Under CCAUCCUGAUAAGAACCCATT against DNAJA1 stands -0.00548.
As for UGUCCACGGUUAAAAUUAUTT against CCL16, the median seed-adjusted z-score is -0.308.
Regarding CAGACAGUAUGUUCGAAGATT against PPAT, the median seed-adjusted z-score is -1.51 (active).
For GCACUUUACCAUUAGACAATT against LDB2, the median seed-adjusted z-score was -0.0847.
Under GCAUCGCUGUUACCCAUCUTT against CCRN4L stands -0.572.
Under ACACCAGCCUUGCACCUGATT against NCR1 stands -0.26.
ACUCCUCUCUGUUAAUGGATT against LIN7C: the median seed-adjusted z-score is 0.021.
Next, CAUUCAUCUCAAUAAUUGATT against IL5RA: -0.357; GCAAAUCGCUAGCAUCAUUTT against MLL2: -2.11 (active).
Under GCUUGACUUCAAAACUAAATT against SERPIND1 stands 0.133; under GGAUGAUCGUGACAAGUUUTT against ATP1B3, -0.225; under CCUCAACAGUGUCUACAUUTT against LYL1, -0.118.
Next, CCAUUAUGAUCGUAAGGCATT against GCNT4: -0.0629; GUGUGAUGGUUGUAAACGATT against ZMYM6: -0.355.
Turning to UCUACGCAGUGGUCACCAATT against BLK, the median seed-adjusted z-score is -0.274.
Under CGGCGUCUCUACUACGUCUTT against CLEC11A stands -1.1 (active); under GAUGCAUUCGAUGACCUGATT against PTGES2, -0.02.
Under CAGGCAAACCGCUACAUCATT against EN1 stands 0.761.
Under GGAGAUCUCUCGUCUCAAUTT against KCNH4 stands -0.769; under GGGCUAGAUCUGUAUCUUATT against TSC22D3, 0.0129; under GGAUCAGUAAUAUACCACATT against MTFMT, -0.0119.
As for GGGAGACCUCGAUCGUGAATT against RASA4, the median seed-adjusted z-score was -1.11 (active).
Under GCUCUUCGGGAGAAUCUUUTT against CTNNAL1 stands 0.229; under GGAGGACGGCUUCUACGAATT against KCNJ9, -0.0832.
Next, CAAAGUAUCGGGUCAUCUATT against DMRTA1: -0.162; GCAGUUAACACUCAAGGAATT against MKKS: 1.03 (active); CCCUCGACAGAGUCAGUUUTT against NPC1: -0.195.
Next, GCAUCACGCUCUCGAAGCATT against PTBP1: 0.578; CCCAGAGCUUCAAAGUGUATT against HSD17B1: -0.569; AGCCCGUGAUGUACACGUATT against COL8A1: -0.848.
Regarding GGGAUAAGCUGAUAAAGGATT against NDUFS5, the median seed-adjusted z-score was -1.35 (active).
On to GGAAGACUAGGAAUCGGAATT against NYX, for which the median seed-adjusted z-score was 0.0685.
Under GGCCUACGUUUGAAAGACATT against ZNF792 stands 0; under GCCGAAUUGUUUCUAGUUATT against PIN1, 0.156.
Under GCCUACAUGUUUCUGCUGATT against RHO stands -0.267; under CAACCAUCCCAUGUCUGUUTT against NMNAT2, -1.58 (active); under GCAUAAGAGGGAAUUCACATT against TAGLN, 0.0485.
Under CGAUUACGCUUCAGAGAUATT against PTP4A2 stands -1.45 (active); under GGACAUAAUGUAUUAUACUTT against DDHD1, 0.
For CCAACCUUCUGAAUACGUUTT against GPR126, the median seed-adjusted z-score was -0.243.
Under UCAGCUGUAUCGACCAGAATT against MYL7 stands -1.21 (active).
Next, GUUCUACCGUGGACAGCAATT against CLCN1: 0.314; GCGCAUUACUUUCUAGAAATT against PEX5L: 0.0982; GACGCGGUAUGUAGACAUATT against NAT8B: 0.206.
Under CGGGCAUUGCCACCAAAGATT against DUX5 stands -0.295.
AGCAGGAUAUGAUCCGGAATT against SEC14L4: the median seed-adjusted z-score was -0.714.
Under CGUCGAAUGUUUAAAGUCUTT against ITFG1 stands -0.417; under CAGAUGAAGUGAUCGGUGATT against CIITA, -0.109; under GGAUGCCCACUGUAUCAUATT against MYST2, -1.46 (active).
Under GUAUUUCGAGUAAGUCUAATT against TTPA stands -0.208; under GUGCCUAAGUCUUUAGUUUTT against IFI35, 0.105.
Under UUUUGUUCAUAUAACGUCATT against IFNA1 stands -0.625.
Regarding GCACAGGCAUCAUCGGGAATT against SGSH, the median seed-adjusted z-score is 0.383.
In the case of CAACGGGACUAUUAUGAUATT against HNRNPC, the median seed-adjusted z-score was -2.15 (active).
Next, ACCCUGCUAUACUCCCUAUTT against MAPKAPK3: -0.506.
Next, GCAGAGACACCUUGAAGUATT against GAD1: 0.101; CCCUUACCCAAAACGAGAATT against CDK8: -1.47 (active).
Next, CCUCUCUAGUAAUGCAAGATT against NAT12: -0.0807; UGGGUUGGAUGAUACCUUATT against GATA5: 0.15.
As to GCUUCGAAUGGAUCUAGAATT against MYH8, the median seed-adjusted z-score is 0.0648.
Regarding GCCUUUUGCUCAUCUCACUTT against TNFSF11, the median seed-adjusted z-score was 0.0212.
Under GUUUCAUCUGGGUUCGCUATT against SF3B3 stands -2.53 (active); under UAGCUUCGGUGAUCAAGAATT against ANXA9, 0.055.
Under GGGAAGGCAAUAAAACUUATT against TAAR9 stands -1.07 (active); under CGUGGGAUAUGUUGACGGATT against BTNL3, 0; under CAGUGAUGGUUAAGAACGATT against A2M, -1.96 (active).
Under CACUGACACUUACAAUGAATT against UGT3A1 stands 0.864; under CAGGUACCGUCAUCACAUUTT against PCDHA7, 0.552; under CAGUUAAAGGUCAAGAUAATT against PI3, 0.493.
For GGACAAAUUUUGGAGAGAATT against COG2, the median seed-adjusted z-score is 0.791.
Under CGAAUUUCCUAGUAAACCATT against TFAP2C stands 1.28 (active); under AUGUACAAGUGUCAGCUAATT against VEGFC, -0.41.
Next, UCGCAAAGGUGAACACUCATT against PIN1: 0.156; GGAAAGUUCUUUAGACUUATT against ZNF529: -0.243.
Under GCUUAUCCAUUGGAACUGUTT against NEK9 stands 0.0698; under AGAAGGUGACUCAAAGAAUTT against WFDC1, 0.152.
With GCACAACACUCGCUCCAAUTT against GLT8D1, the median seed-adjusted z-score is 1.22 (active).
Under CGGAGGUGACUGACAGAUATT against CAMKV stands -0.193; under GGAGACCAACUGCAACUUUTT against ZACN, 0.065.
Take CCACCCUUCCGAGACAUGATT against TOP3B: the median seed-adjusted z-score is -1.11 (active).
Under GUACAGGGAGCAGAUCAAATT against HRAS stands -0.85; under CAGUUGAUAUUCAUAAAGATT against ABI2, -0.0392; under GAUCCAUACUUGGAUGAUATT against PAIP1, -0.0178.
Next, GGAUCGAUUCUGAAUAUGATT against PAPSS1: -0.648.
